# In ChEMBL document CHEMBL2218924, “A broad activity screen in support of a chemogenomic map for kinase signalling research and drug discovery” (Biochem J, 2013):
# Key:
# [1] = target: Ribosomal protein S6 kinase alpha-1 (Homo sapiens) (UniProt Q15418); conditions: at 1 µM
# [2] = target: Ribosomal protein S6 kinase alpha-1 (Homo sapiens) (UniProt Q15418); conditions: at 10 µM
# [3] = target: Ribosomal protein S6 kinase alpha-3 (Homo sapiens) (UniProt P51812); conditions: at 1 µM
# [4] = target: Ribosomal protein S6 kinase alpha-3 (Homo sapiens) (UniProt P51812); conditions: at 10 µM
# [5] = target: Ribosomal protein S6 kinase alpha-2 (Homo sapiens) (UniProt Q15349); conditions: at 1 µM
# Chain of Ribosomal protein S6 kinase alpha-2 (Homo sapiens) (Q15349 whole entry): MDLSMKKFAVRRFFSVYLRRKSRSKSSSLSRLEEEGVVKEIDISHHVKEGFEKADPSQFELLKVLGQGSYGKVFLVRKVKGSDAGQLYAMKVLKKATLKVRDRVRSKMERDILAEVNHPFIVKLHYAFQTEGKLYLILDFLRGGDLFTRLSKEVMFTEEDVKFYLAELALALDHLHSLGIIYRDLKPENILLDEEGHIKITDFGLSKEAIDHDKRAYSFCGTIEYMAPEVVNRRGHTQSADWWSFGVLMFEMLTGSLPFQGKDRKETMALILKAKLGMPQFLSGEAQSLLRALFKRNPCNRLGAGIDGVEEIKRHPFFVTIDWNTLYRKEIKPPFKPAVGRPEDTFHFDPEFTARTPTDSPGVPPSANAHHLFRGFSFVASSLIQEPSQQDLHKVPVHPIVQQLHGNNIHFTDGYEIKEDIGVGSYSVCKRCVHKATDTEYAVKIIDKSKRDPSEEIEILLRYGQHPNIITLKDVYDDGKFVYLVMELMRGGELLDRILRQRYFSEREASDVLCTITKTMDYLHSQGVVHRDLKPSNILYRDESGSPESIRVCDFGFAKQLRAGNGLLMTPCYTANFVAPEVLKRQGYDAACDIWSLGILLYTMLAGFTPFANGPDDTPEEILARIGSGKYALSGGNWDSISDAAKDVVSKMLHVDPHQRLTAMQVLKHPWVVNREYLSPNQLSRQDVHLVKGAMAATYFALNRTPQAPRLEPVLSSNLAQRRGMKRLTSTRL
# [6] = target: Ribosomal protein S6 kinase alpha-2 (Homo sapiens) (UniProt Q15349); conditions: at 10 µM
# [7] = target: Ribosomal protein S6 kinase alpha-6 (Homo sapiens) (UniProt Q9UK32); conditions: at 1 µM
# Chain of Ribosomal protein S6 kinase alpha-6 (Homo sapiens) (Q9UK32 whole entry): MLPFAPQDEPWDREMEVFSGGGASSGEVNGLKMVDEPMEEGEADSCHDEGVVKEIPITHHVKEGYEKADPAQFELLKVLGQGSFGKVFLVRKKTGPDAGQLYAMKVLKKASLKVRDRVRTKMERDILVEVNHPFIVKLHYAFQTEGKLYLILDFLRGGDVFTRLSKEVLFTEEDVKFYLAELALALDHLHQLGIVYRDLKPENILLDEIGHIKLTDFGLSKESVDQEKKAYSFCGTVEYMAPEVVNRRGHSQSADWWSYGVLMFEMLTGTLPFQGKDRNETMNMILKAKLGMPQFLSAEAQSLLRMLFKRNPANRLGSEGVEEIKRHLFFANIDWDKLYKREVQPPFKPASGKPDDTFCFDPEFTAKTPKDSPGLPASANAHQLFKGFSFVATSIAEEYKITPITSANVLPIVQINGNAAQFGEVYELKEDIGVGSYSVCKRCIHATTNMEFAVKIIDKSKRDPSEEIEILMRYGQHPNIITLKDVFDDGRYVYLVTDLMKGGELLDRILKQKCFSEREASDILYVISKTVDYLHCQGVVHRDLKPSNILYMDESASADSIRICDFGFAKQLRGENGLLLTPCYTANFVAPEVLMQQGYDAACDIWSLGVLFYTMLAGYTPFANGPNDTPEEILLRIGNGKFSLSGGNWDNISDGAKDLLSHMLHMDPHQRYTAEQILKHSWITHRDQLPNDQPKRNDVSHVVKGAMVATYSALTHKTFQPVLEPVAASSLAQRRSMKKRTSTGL
# [8] = target: Ribosomal protein S6 kinase alpha-6 (Homo sapiens) (UniProt Q9UK32); conditions: at 10 µM
# [9] = target: Mitogen-activated protein kinase 14 (Homo sapiens) (UniProt Q16539); conditions: at 1 µM
# Chain of Mitogen-activated protein kinase 14 (Homo sapiens) (Q16539 whole entry): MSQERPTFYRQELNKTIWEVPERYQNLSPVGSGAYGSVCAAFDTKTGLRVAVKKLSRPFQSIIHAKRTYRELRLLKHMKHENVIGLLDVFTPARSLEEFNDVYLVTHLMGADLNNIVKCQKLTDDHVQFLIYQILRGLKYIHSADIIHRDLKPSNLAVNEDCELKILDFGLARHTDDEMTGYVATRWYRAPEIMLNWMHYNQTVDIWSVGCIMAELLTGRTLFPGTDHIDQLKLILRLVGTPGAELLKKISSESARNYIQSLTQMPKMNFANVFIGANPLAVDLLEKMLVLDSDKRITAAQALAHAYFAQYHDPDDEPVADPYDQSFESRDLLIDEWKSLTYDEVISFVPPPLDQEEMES
# [10] = target: Mitogen-activated protein kinase 14 (Homo sapiens) (UniProt Q16539); conditions: at 10 µM
# Chain of Ribosomal protein S6 kinase alpha-1 (Homo sapiens) (Q15418 whole entry): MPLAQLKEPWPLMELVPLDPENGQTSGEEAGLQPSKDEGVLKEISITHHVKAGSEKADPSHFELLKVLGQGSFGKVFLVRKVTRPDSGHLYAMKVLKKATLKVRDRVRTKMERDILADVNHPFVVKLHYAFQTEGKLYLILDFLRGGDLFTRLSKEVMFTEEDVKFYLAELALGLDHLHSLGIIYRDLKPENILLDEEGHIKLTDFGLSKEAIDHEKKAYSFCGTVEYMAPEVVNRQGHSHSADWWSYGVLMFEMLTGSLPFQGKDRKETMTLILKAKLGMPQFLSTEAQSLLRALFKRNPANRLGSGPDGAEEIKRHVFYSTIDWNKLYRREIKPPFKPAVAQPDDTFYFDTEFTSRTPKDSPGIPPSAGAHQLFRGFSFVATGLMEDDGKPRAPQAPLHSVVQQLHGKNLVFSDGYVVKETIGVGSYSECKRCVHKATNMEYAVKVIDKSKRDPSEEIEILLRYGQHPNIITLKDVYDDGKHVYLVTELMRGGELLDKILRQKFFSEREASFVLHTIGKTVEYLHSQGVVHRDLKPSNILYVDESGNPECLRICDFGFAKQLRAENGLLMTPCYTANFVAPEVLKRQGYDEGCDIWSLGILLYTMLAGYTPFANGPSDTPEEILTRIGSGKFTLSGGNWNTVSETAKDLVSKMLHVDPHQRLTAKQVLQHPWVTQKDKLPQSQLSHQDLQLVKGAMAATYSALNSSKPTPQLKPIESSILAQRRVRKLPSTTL
# Chain of Ribosomal protein S6 kinase alpha-3 (Homo sapiens) (P51812 whole entry): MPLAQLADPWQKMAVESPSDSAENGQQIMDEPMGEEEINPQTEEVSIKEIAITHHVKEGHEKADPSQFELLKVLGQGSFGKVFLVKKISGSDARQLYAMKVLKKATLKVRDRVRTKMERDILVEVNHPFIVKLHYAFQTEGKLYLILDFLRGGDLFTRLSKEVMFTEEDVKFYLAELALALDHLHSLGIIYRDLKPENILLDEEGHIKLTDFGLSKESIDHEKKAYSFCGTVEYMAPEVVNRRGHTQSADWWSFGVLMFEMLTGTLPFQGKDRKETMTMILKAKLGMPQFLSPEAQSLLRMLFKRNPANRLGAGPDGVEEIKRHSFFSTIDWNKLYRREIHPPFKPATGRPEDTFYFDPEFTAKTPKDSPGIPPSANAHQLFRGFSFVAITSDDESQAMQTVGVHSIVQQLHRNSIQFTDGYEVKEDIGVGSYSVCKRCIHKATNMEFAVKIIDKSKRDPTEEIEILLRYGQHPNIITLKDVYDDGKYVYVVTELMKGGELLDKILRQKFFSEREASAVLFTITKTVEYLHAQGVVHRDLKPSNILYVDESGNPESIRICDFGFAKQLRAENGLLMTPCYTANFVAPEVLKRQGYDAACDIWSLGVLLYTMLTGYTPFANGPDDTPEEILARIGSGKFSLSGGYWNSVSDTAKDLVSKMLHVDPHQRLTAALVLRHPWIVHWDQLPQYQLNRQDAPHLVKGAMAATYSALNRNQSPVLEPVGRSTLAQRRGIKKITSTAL
Structure (SMILES),residual activity [1] [%],residual activity [2] [%],residual activity [3] [%],residual activity [4] [%],residual activity [5] [%],residual activity [6] [%],residual activity [7] [%],residual activity [8] [%],residual activity [9] [%],residual activity [10] [%]
Nc1ncnc2c1c(-c1ccc(Oc3ccccc3)cc1)cn2C1CCCC1,123,39,65,37,106,69,91,76,86,63
O=C(CCCc1ccc(-c2ccccc2F)cc1)Nc1ccc(O)cc1,90,89,111,129,97,86,104,96,91,59
CCCC(=O)Oc1ccc2[nH]c(C(=O)c3cc4ccccc4[nH]3)cc2c1,129,99,122,93,102,90,,,79,81
CN(C)S(=O)(=O)c1ccc2c(c1)/C(=C/c1cc3c([nH]1)CCCC3)C(=O)N2,95,95,61,42,36,17,84,89,87,86
O=C1Nc2ccc(Cl)cc2/C1=C/c1cc(Cl)c(O)c(Cl)c1,94,29,68,20,88,36,77,55,54,10
O=c1cc(N2CCNCC2)oc2c(-c3ccccc3)cccc12,124,96,51,36,,104,,89,101,98
NC(=O)Nc1sc(-c2ccc(F)cc2)cc1C(N)=O,85,33,33,9,30,7,,,91,77
COc1ccc(CNC(=O)Nc2ncc([N+](=O)[O-])s2)cc1,136,109,,,,,,,,
O=S(=O)(NCCNC/C=C/c1ccc(Br)cc1)c1cccc2cnccc12,53,24,26,6,70,13,18,9,,
O=C1NC(=O)C(c2cn(CCCO)c3ncccc23)=C1c1cnccn1,98,99,41,45,63,55,83,65,82,92
Cc1cc(C)c(/C=C2\C(=O)Nc3ccccc32)[nH]1,51,11,26,5,27,4,38,17,79,98
O=C1NC(=O)C(c2c[nH]c3ccccc23)=C1c1c[nH]c2ccccc12,22,3,27,3,5,0,9,1,98,73
O=C(c1cc2cc(O)ccc2[nH]1)c1cc2cc(O)ccc2[nH]1,40,9,30,4,13,2,26,10,75,73
COc1ccc2c(c1)c(C1=C(c3c[nH]c4ccccc34)C(=O)NC1=O)cn2CCCN(C)C,6,1,2,-1,0,-2,4,2,,
CSc1nc(-c2ccc(F)cc2)c(-c2ccnc(NC(C)c3ccccc3)c2)[nH]1 (stereo not drawn),82,74,81,50,40,42,86,69,-1,0
COc1cc2c(cc1OC)-c1n[nH]c(Nc3cccc(F)c3)c1C2,112,79,63,39,,63,105,,69,44

Structure (SMILES),residual activity [1] [%],residual activity [2] [%],residual activity [3] [%],residual activity [4] [%],residual activity [5] [%],residual activity [6] [%],residual activity [7] [%],residual activity [8] [%],residual activity [9] [%],residual activity [10] [%]
COc1cc2nccc(Oc3ccc(NC(=O)Nc4cc(C)on4)c(Cl)c3)c2cc1OC,105,77,60,35,,,99,,,
O=C1NC(=O)C(c2cn(CCCn3ccnc3)c3ccccc23)=C1Nc1ccccc1,8,1,3,1,0,-1,5,2,62,78
Cn1c2ccccc2c2c3c(c4c5ccccc5n(CCC#N)c4c21)CNC3=O,7,4,1,1,0,-1,4,4,,
Nc1ncnc2[nH]nc(Nc3ccc(F)cc3)c12,106,64,42,24,59,17,48,30,78,47
Oc1cccc(-c2nc(N3CCOCC3)c3oc4ncccc4c3n2)c1,141,98,70,64,,,,,,
COc1ccc(COc2ccc(Cc3cnc(N)nc3N)cc2OC)cc1,131,109,64,64,,71,110,116,,99
CC(C)(C)n1nc(Cc2cccc3ccccc23)c2c(N)ncnc21,107,65,112,80,99,85,113,77,41,7
O=c1cc(N2CCOCC2)oc2c1ccc1ccccc12,108,97,57,46,109,99,110,101,100,92
CCN(CC)CCNC(=O)c1c(C)[nH]c(/C=C2\C(=O)Nc3ccc(Cl)cc32)c1C,11,2,11,1,9,1,14,9,82,52
Nc1n[nH]c2nc3ccccc3nc12,118,87,65,54,93,77,83,71,90,97
CCCCc1c(-c2ccc(OC)cc2)[nH]c2nccnc12,122,109,55,52,70,70,89,100,,
O=C1NC(=O)c2c1c1c3ccccc3[nH]c1n1cncc21,58,43,57,24,33,15,37,36,93,87
c1ccc(-c2cnc(Nc3ccc(OCCN4CCCC4)cc3)s2)cc1,121,66,56,36,,,72,58,,
Nc1nc(Nc2ccc(S(N)(=O)=O)cc2)nn1C(=O)c1c(F)cccc1F,28,8,32,8,19,4,27,2,,
CC(C)c1nn(-c2c(Cl)cccc2Cl)c2nc(Cc3ccc(OCCO)cc3)[nH]c(=O)c12,105,56,46,29,88,47,71,49,92,82
O=C(Nc1ccc(Cl)cc1)c1ccccc1NCc1ccncc1,129,,,,,,,,,
